Structures are written as SMILES. Where a structure was tested more than once in an assay, its records may differ in their call. Activity calls are given as the source filed them. The calls were made as follows: active = hit-call score of the fitted dose curve at least 0.9, where 1 is the maximum; inactive = score below 0.9.

Broadly, the AC50 is the concentration at which the activity in the assay is half-maximal.

Read-out in the assay: Glutamate-cysteine ligase regulatory (GCLM), GCLM (gene 2730)
The experiment in a line: LTEA_HepaRG_GCLM: Life Technologies and Expression Analysis (LTEA) Assay for Glutamate-cysteine ligase regulatory (GCLM) using HepaRG (AID 2283500). The note with it: mRNA level, 48 h; actives raise or lower the signal. The method, then:
LTEA_HepaRG is a cell based, multiplexed-readout assay that uses HepaRG, a human liver cell line, with measurements taken at 48 hours after chemical dosing on a 96-well plate.LTEA_HepaRG_GCLM is one of 102 assay component(s) measured in the LTEA HepaRG cell culture assay. It is a marker of Cell proliferation, survival, death.Data from the assay component LTEA_HepaRG_GCLM was analyzed into 1 endpoint. This assay endpoint, LTEA_HepaRG_GCLM, was analyzed with bidirectional fitting relative to DMSO as the negative control and baseline of activity. Using a type of inducible reporter, measures of mRNA induction for gain or loss-of-signal activity can be used to understand regulation of transcription factor activity. To generalize the intended target to other relatable targets, this assay endpoint is annotated to the ligase intended target family, where the subfamily is C-N ligase.
A total of 1060 chemcials from the ToxCast library were tested in eight-point concentration-response experiments. Cell culture and cytotoxicity assays were conducted at Thermo Fisher Scientific's Custom Services facility (Madison, WI). A single lot of human HepaRG cells (Thermo Fisher Scientific, Frederick, MD) was used for the cell culture experiments. 96-well format collagen type I coated plates of human HepaRG cells were prepared using established methods. Briefly, cryopreserved HepaRG cells were thawed, plated at a density of approximately 100,000 cells/well in HepaRG Thaw, Plate, and General Purpose media (HPRG770, Thermo Fisher Scientific), and incubated for 48 hours. 0.5% DMSO was selected as vehicle control to balance the requisite need of DMSO in HepaRG cultures to maintain differentiation (for example, baseline metabolism, proportions of hepatocytes vs. cholangiocytes), while enabling further hepatic receptor pathway activation (for example, PXR and CAR) in response to chemical exposure. 48 hours after plating, the culture medium was replaced with HepaRG Serum-Free Incudtion Media. Cells were exposed to each test chemical in duplicate and maintained in CO2 incubators for another 48 hours. Chemical plates were thawed to room temperature and 200x concentrations of treatment groups were prepared. 8-point conentration-reponse curves were made with the highest exposure at 100 uM, followed by half-log dilutions, all in 0.5% DMSO. Each test plate contained variouse controls, induction positive controls (1mM phenobarbital), cytotoxicity positive controls ([…] aflatoxin B1), vehicle controls (0.5% DMSO), and total lysis controls (0.5% DMSO). Cell morphology images were taken using an Essen IncuCyte FLR automated microscope, with six 96-well plates imaged in about 24 minutes. Images were captured and exported and JPEG files. Spent culture media was transfered to black-well plates for the LDH assay, and remaining media was sorted at -80 C for later use. Cells were treated with RLT buffer and frozen until shipped for gene expression analysis. Total RNA was isolated from the cell suspension in 75 uL of Buffer RLT (Qiagen, Germantown, MD 20874) by Quintiles/Expression Analysis (Durham, NC) using a custom isolation procedure. Total RNA from each plate well was transferred to a preamplification plate. Fluidigm's 96.96 Dynamic ArrayTM (Fluidigm, Amsterdam, the Netherlands) technology was used for gene expression analyses by quantitative reverse transcription polymerase chain reaction (qRT-PCR, performed by Quintiles/Expression Analysis, Durham, NC)89. Standard TaqManTM Assays (Applied Biosystems/ThermoFisher Scientific, Foster City, CA) were used to assess the expression of 93 genes selected based on their selectivity and sensitivity to important hepatic receptors known to be modulated by environmental chemicals; importance in human hepatocyte functionality; and hepatotoxicity. […]
On to `Oc1cc(Cl)ccc1Oc1ccc(Cl)cc1Cl`, for which the molecule was classed as inactive and the AC50 is 89.6 µM (active).
For the molecule `Cc1[nH]c(=O)n(C(C)(C)C)c(=O)c1Cl`, the result was inactive.
On the same count and under the same terms, then `CC(C)OC(=O)Nc1cccc(Cl)c1`, with “inactive”.
Still for that read-out and setting: with `CN1CSC(=S)N(C)C1` the entry was “inactive”; with `CC(C)(C)C(O)C(Oc1ccc(Cl)cc1)n1cncn1` (stereo not given), “inactive”.
Still for that read-out and setting: with `CNC(=O)Oc1cccc(N=CN(C)C)c1` the entry was “inactive”; with `O=S(=O)(O)C(F)(F)C(F)(F)C(F)(F)C(F)(F)C(F)(F)C(F)(F)C(F)(F)C(F)(F)F`, “inactive”.
Take `CCCN(CCOc1c(Cl)cc(Cl)cc1Cl)C(=O)n1ccnc1`: the AC50 was 13.4 µM (active).
With `CNC(=O)Oc1ccccc1OC(C)C`, the molecule was called inactive.
Turning to `CC(C)(C)C(O)/C(=C\c1ccc(Cl)cc1Cl)n1cncn1` (stereo not given), the call was inactive.
As for `CC[C@H](C)[C@H]1O[C@]2(C=C[C@@H]1C)C[C@@H]1C[C@@H](C/C=C(\C)[C@@H](O[C@H]3C[C@H](OC)[C@@H](O[C@H]4C[C@H](OC)[C@@H](O)[C@H](C)O4)[C@H](C)O3)[C@@H](C)/C=C/C=C3\CO[C@@H]4[C@H](O)C(C)=C[C@@H](C(=O)O1)[C@]34O)O2` (tested in a mixture with another compound), the AC50 was 7.66 µM (active).
For `Clc1ccccc1-c1nnc(-c2ccccc2Cl)nn1`, the AC50 was 23 µM (active).
Same read-out and setting: with `O=S1OCC2C(CO1)C1(Cl)C(Cl)=C(Cl)C2(Cl)C1(Cl)Cl` (stereo not given) the figure was 50 µM (active).
In the case of `CCOCN(C(=O)CCl)c1c(C)cccc1CC`, the outcome was inactive.
On the same count and under the same terms, with `CC(C)N(C(=O)COc1nnc(C(F)(F)F)s1)c1ccc(F)cc1` the entry was “inactive”.
Regarding `COP(=S)(OC)Oc1ccc(SC)c(C)c1`, the AC50 is 0.244 µM (active).
`COP(=O)(OC)OC=C(Cl)Cl`: the molecule was called inactive.
Take `O=C(O)CCCOc1ccc(Cl)cc1Cl`: the result was inactive.
`O=[N+]([O-])/N=C1\NCCN1Cc1ccc(Cl)nc1`: the outcome was inactive.
The same measure, in the same setting: with `CNC(=O)/C=C(\C)OP(=O)(OC)OC` the entry was “inactive”.
As to `CC1(c2ccc(Oc3ccccc3)cc2)OC(=O)N(Nc2ccccc2)C1=O` (stereo not given), the AC50 was 9.75 µM (active).
As to `OCCOc1ccccc1`, the molecule was called inactive.
On the same count and under the same terms, with `CNC(=O)CSP(=S)(OC)OC` the entry was “inactive”.
As to `CCOC1Oc2ccc(OS(C)(=O)=O)cc2C1(C)C` (stereo not given), the AC50 was 81.8 µM (active).
For the molecule `N#Cc1c(Cl)c(Cl)c(Cl)c(C#N)c1Cl`, the result was inactive.
Still for that read-out and setting: then `ClC1C(Cl)C(Cl)C(Cl)C(Cl)C1Cl` (stereo not given), with “inactive”; and `O=C1c2ccccc2C(=O)N1SC(Cl)(Cl)Cl`, with “inactive”; and `CCN(CC)C(=O)SCc1ccc(Cl)cc1`, with “inactive”.
Still for that read-out and setting: then `COc1nn(CSP(=S)(OC)OC)c(=O)s1`, with “inactive”; and `CC1(C)C(C=C(Cl)Cl)C1C(=O)OC(C#N)c1ccc(F)c(Oc2ccccc2)c1` (stereo not given), with “inactive”; and `C#CCN1C(=O)COc2cc(F)c(N3C(=O)C4=C(CCCC4)C3=O)cc21`, with “inactive”.
Turning to `COP(=S)(OC)Oc1ccc([N+](=O)[O-])cc1`, the call was inactive.
The same measure, in the same setting: with `O=C(O)C(F)(F)C(F)(F)C(F)(F)C(F)(F)C(F)(F)C(F)(F)C(F)(F)F` the entry was “inactive”; with `O=[N+]([O-])c1c(Cl)c(Cl)c(Cl)c(Cl)c1Cl`, “inactive”; with `CCCN(CCC)c1c([N+](=O)[O-])cc(C(F)(F)F)cc1[N+](=O)[O-]`, “inactive”.
For the molecule `O=C(O)COc1ccc(Cl)cc1Cl`, the molecule was classed as inactive.
Take `CCc1ccc(C(=O)NN(C(=O)c2cc(C)cc(C)c2)C(C)(C)C)cc1`: the call was inactive.
As to `C[C@H]1[C@H](c2ccc(Cl)cc2)SC(=O)N1C(=O)NC1CCCCC1`, the concentration at half-maximal activity (AC50) was 73.5 µM (active).
With `CCC(C)(C)C(=O)OC1=C(c2ccc(Cl)cc2Cl)C(=O)OC12CCCCC2`, the outcome was inactive.

(Values after PubChem BioAssay (EPA / NIEHS).)
